# Sampled rows, rich in hits. Any-hit rate of the full collection: about 9.2%.
# ELG1 repair inh = inhibitors of ELG1-dependent DNA repair in HEK293T cells; Potency, µM (doses to about 46.1 µM), inactives show at the top dose activity change, negative = inhibition, usual class: inhibitors; 330,000 compounds, 2.3% hits; HEK293T ELG1-luciferase reporter, luminescence, 16 h; DNA damage induced by 5-fluorouridine; further: on the % scale 0 is the no-effect control and ±100 the full control effect; nearly all actives have a fitted effect of over 55% in size
#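 DMSO vehicle served as the neutral condition. Each well held 2,000 cells given 5-fluorouridine plus compound; after 16 hr at 37 °C/5% CO2, ONE-Glo was added and luciferase measured 30 min later.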
# ELG1 genotox = genotoxicity induction in ELG1-luciferase HEK293T cells | HEK293T ELG1-luciferase reporter, luminescence, 16 h | Potency, µM (highest dose often 46 µM), without a hit: at the highest dose activity change, positive = activation, hits mostly activators | 330,000 compounds, 1.3% hits; further: % of control where 0% means no effect; nearly all actives have a fitted effect of over 60% in size
#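 Reporter readout depends on ELG1 protein level, which increases with genetic stress. After 16 hr compound exposure at 37 °C, luciferase activity was quantified using ONE-Glo.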
# Rab9 prom act = activates the Rab9 promoter. Huh7 Rab9 promoter-luciferase reporter, luminescence, 24 h. Potency, µM (doses to about 9.22 µM), without a hit: at the highest dose activation, negative = inhibition, most hits filed as activators. 320,000 compounds, 2.8% hits. AID 485297; further: % of control where 0% means no effect; nearly all actives have a fitted effect of over 60% in size
#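 Huh7 cells stably carrying Rab9 promoter–luciferase reporter, plated 1500 cells/well, compound added after 2 h and incubated 24 h at 37 °C; luciferase luminescence then read after 10 min with detection reagent.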
# SMN2 splice up = enhancers of SMN2 splice variant expression. HEK293 SMN2-luciferase splicing reporter, luminescence, 30-36 h. Potency, µM (titrated, usually from 46.1 µM), for the others: top-dose activity change, positive = activation, usual class: activators. 210,000 compounds, 2.8% hits. AID 1458; further: % of control where 0% means no effect; nearly all actives have a fitted effect of over 55% in size
#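 qHTS luciferase splicing reporter: luminescence rises when SMN2 exon 7 is included in transfected HEK293 cells. Compound exposure lasted 30-36 h at 37C, with 4.5 mM final sodium butyrate as control, followed by a ONE-Glo read.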
# FLuc modulator = counter-screen for miR-21 project: firefly luciferase inhibitors or activators. P08659. purified FLuc, Km substrates, luminescence inhibition. Potency, µM (series often up to 57.5 µM), inactives show top-dose activity change, negative = inhibition, usual class: inhibitors. 360,000 compounds, 6.9% hits. AID 588342;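 further: plate controls were vehicle for no effect and reference inhibitor for full effect; nearly all actives have a fitted effect of over 55% in size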
# Target sequence (P08659 whole entry, looked up): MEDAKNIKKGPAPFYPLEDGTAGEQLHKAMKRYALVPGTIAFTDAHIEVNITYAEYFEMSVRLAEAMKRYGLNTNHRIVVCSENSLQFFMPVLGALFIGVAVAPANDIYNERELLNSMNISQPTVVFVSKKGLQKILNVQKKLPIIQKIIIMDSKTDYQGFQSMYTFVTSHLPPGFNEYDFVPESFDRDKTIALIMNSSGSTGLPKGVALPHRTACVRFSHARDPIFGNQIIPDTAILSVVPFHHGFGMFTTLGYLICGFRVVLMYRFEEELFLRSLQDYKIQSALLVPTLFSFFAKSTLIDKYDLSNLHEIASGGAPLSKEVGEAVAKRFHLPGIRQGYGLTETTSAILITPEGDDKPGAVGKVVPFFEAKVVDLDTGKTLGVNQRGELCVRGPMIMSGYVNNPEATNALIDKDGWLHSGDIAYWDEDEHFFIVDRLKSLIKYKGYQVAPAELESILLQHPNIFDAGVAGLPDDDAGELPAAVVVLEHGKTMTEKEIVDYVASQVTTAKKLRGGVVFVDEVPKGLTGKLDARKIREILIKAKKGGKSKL
#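 Purified P. pyralis luciferase (10nM final) with 10uM D-luciferin and 10uM ATP (Km levels) in 50mM Tris acetate pH 7.5, 10mM Mg acetate, 0.01% Tween-20, 0.05% BSA; qHTS 6-point titration, ~60 µM downward; luminescence read.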
# NPC1 promoter act = activators of NPC1 promoter. Huh7 NPC1 promoter luciferase reporter, 24 h. Potency, µM (series often up to 9.22 µM), without a hit: at the top dose activation, actives largely listed as activators. 320,000 compounds, 2.4% hits. AID 485313; further: % of control where 0% means no effect; nearly all actives have a fitted effect of over 60% in size
#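 Readout is luciferase luminescence, reflecting NPC1 promoter activation in stably transfected Huh7 cells after 24 h compound exposure at 37 °C in reduced-serum medium with 10% FBS.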
# * hit, by the source's call; u = inconclusive; x = no result given; [ ] = dose if it differs, or a comment. The call rests on the fitted dose curve; in most records, active means well fitted curve in the direction sought with a large enough effect; inconclusive means small, poorly fitted or top-dose-only effect, or another doubt; inactive means no such curve, though single readings can be large; an effect the other way counts as inactive or inconclusive. Potency means the concentration at half of the fitted maximal effect.
SMILES,ELG1 repair inh,ELG1 genotox,Rab9 prom act,SMN2 splice up,FLuc modulator,NPC1 promoter act
C=CCn1c(CC(=O)OC)csc1=Nc1ccc(C(C)=O)cc1,u,7.2%,-5.9%,-14.7%,u,u
CCOc1ccc(-c2cc(CCCC(=O)NCc3ccco3)no2)cc1,u,10.4%,-5.5%,10.2%,3.38µM*,6.1%
COc1ccc2nc(-c3cccc(N)c3)[nH]c2c1,u,u,2.51µM*,x,2.39µM*,1.58µM*
Cc1ccc(C(=O)O/N=C/c2c(N3CCOCC3)n(C)c3ccccc23)cc1,u,-13.2%,-39.0%,-47.1%,6.01µM*,-16.5%
COc1cc(CNc2ncnc3c2[nH]c2ccc(C)cc23)cc(OC)c1,20.6µM*,-11.3%,-8.0%,x,26.9µM*,0.1%
Cc1cccc(Cn2ccn(Cc3ccc(Cl)cc3)c(=O)c2=O)c1,x,x,x,x,4.8%,x
O=C(Nc1nc2ccccc2[nH]1)c1ccc(Cl)c(S(=O)(=O)N2CCCC2)c1,u,7.2%,27.7%,-18.7%,12µM*,u
CC(=O)Nc1c(C)nn(-c2ccccc2)c1N1CCC(C(=O)NCc2ccc(Cl)cc2)CC1,x,x,x,x,2.8%,x
O=C(NNC(=O)c1cccc(-n2cnnn2)c1)c1ccccc1,6.0%,15.3%,-1.1%,-3.0%,0.9%,-1.6%
C[C@H](CO)N1C[C@H](C)[C@@H](CN(C)S(C)(=O)=O)Oc2ccc(NC(=O)Nc3ccccc3)cc2C1=O,23.6%,0.5%,x,x,x,x
COc1ccc(OCC(=O)N2CCN(C(=O)c3ccc(OC)c(OC)c3)CC2)cc1,x,x,x,-2.7%,u,x
CC1=C/C(=C(\c2cc(C)c(O)c(Br)c2)c2ccccc2S(=O)(=O)O)C=C(Br)C1=O,u,-25.5%,-12.6%,x,9.53µM*,-8.7%
O=C(CSc1nnc2ccccn12)NNC(=O)c1ccc(Cl)cc1,-2.5%,-2.2%,-3.6%,-6.6%,-6.9%,-1.6%
CCOC(=O)c1ccc(NC(=S)Nc2ccc(Cl)cn2)cc1,0.8%,7.6%,u,x,-2.2%,25.4%
O=C1[C@H]2[C@@H](C3CC3)N3C(=O)CN(Cc4ccccn4)C(=O)[C@@]3(Cc3ccccc3)[C@H]2C(=O)N1c1ccccc1,5.4%,-2.7%,-0.9%,x,1.6%,-0.3%
COc1ccc(-c2ccc(SCC(=O)Nc3nnc(C)s3)nn2)cc1,u,8.3%,u,u,1.35µM*,6.4%
O=C(Nc1ncc(Cc2cccc(Cl)c2Cl)s1)C1CCCO1 (stereo not drawn),u,16.4µM*,3.55µM*,15.8µM*,10.7µM*,u
Cc1c(CN(C)C)c2c(n1Cc1ccccc1)C(=O)c1ccccc1-2,-24.1%,-7.8%,-0.2%,u,2.9%,-4.1%
COc1ccc(C(=O)c2ccc(OC)c(N)c2)cc1N,u,18.4µM*,-26.5%,35.8%,u,-13.9%
Cc1ccc(N(CC(=O)Nc2ccc(Br)c(C)c2)S(=O)(=O)c2cccs2)cc1,x,x,x,-13.1%,-0.2%,x
CCC(=O)Nc1ccc2oc(-c3cccc(C)c3)nc2c1,u,0.411µM*,0.282µM*,0.501µM*,0.536µM*,0.112µM*
O=S(=O)(NC1CCc2ccccc21)c1ccc(S(=O)(=O)N2CCCC2)cc1 (stereo not drawn),25.9µM*,-17.5%,-1.8%,-32.5%,3.5%,-0.5%
Cc1ccc(/C=C2\SC(=S)N(/N=C/c3cc([N+](=O)[O-])ccc3O)C2=O)o1,-19.5%,-4.4%,-6.0%,x,23.9µM*,-1.1%
Cc1ccc(NC(=O)N2CCC(c3ccccc3)C2)cc1C (stereo not drawn),u,u,0.794µM*,12.6µM*,4.78µM*,1.41µM*
Cc1nnc(C)n1/N=C/c1c(O)ccc2ccccc12,26.2%,3.8%,-3.9%[1.84 µM],x,-2.2%,1.1%
SMILES,ELG1 repair inh,ELG1 genotox,Rab9 prom act,SMN2 splice up,FLuc modulator,NPC1 promoter act
CC(C)c1ccccc1-n1c(SCC(=O)c2ccc3c(c2)NC(=O)CO3)nc2ccccc2c1=O,5.17µM*,-8.9%,-6.2%,-13.2%,2.7%,-11.6%
CCCCSc1nnc(-c2ccc(C)cc2)n1C,u,3.1%,3.55µM*,u,u,3.98µM*
c1ccc(N2CCN(c3ncnc4[nH]ncc34)CC2)cc1,x,x,x,x,-1.6%,x
CC1(C)Cc2nc3sc(C(=O)NCCO)c(N)c3cc2CO1,u,8.4%,15.3%,u,26.9µM*,24.9%
COc1ccccc1-c1c(-c2ccc(O)cc2O)n[nH]c1C(F)(F)F,5.8µM*,-9.2%,-26.5%,x,1.5%,-17.7%
Cc1noc(-c2ccc(-c3noc(-c4cccc(Cl)c4)n3)cc2)n1,x,x,x,x,-1.9%,x
O=C(CSC(=S)N1CCCC1)N1CCN(S(=O)(=O)c2ccccc2F)CC1,1.1%,-6.1%,-1.4%,x,3.5%,-0.2%
O=C(Nc1ccc2c(c1)nc1n2CCSC1)c1ccccc1,u,u,3.55µM*,11.2µM*,10.7µM*,u
Cc1cc(/C=C(\C#N)C(=O)Nc2ccccc2F)c(C)[nH]1,u,u,0.562µM*,x,2.13µM*,1.12µM*
CCc1cc2c(=O)c(-c3cscn3)coc2cc1O,u,13µM*,25.5%,21.1%,u,26.4%
COc1ccc(NC(=O)/C(C#N)=C/c2ncc([N+](=O)[O-])n2C)c(OC)c1,-11.9%,-1.0%,1.2%,x,1.9%,-1.6%
Cn1c(-c2cccs2)nc2ccccc21,u,8.2%,2.51µM*,12.6µM*,u,3.98µM*
CSc1ccc(CSCC(=O)N2CCN(S(=O)(=O)c3ccc(C)cc3C)CC2)cc1,10µM*,-5.3%,-11.6%,x,6.0%,1.1%
Cn1c(NCc2cccc(Br)c2)nc2ccccc21,u,u,3.3%,-9.9%,-14.8%,-1.0%
CN(N)c1nc(C(F)(F)F)nc2ccccc12,-25.4%,-12.5%,-6.3%,8.9%,-1.8%,-2.9%
COc1ccc(CN2CCN(Cc3nc4ccccc4s3)CC2CCO)c(C)c1C (stereo not drawn),16.4µM*,3.1%,-21.3%,x,-1.2%,-5.3%
O=c1c[n+](CC[n+]2cc(=O)o[nH]2)[nH]o1,x,x,x,-13.9%[9.22 µM],x,x
O=C(Nc1ncccn1)c1cccc(F)c1,20.0%,-0.6%,17.8%,x,6.6%,-2.1%
CCOc1ccc(C(=O)N(Cc2nc(-c3cccc(C)c3)no2)C(C)C)cc1,x,x,x,x,3.3%,x
